Source: PubChem BioAssay (NCATS)
Inconclusive results are not listed. A call without a number means that no potency is given here. More than one record can exist for a structure, and the calls need not agree. Active and inactive are the calls of the source. Unless noted, calls follow the shape of the dose curve; as a rule, active = well fitted curve in the direction sought with a large enough effect; inconclusive = small, poorly fitted or top-dose-only effect, or another doubt; inactive = no such curve, though single readings can be large; an effect the other way counts as inactive or inconclusive.

System: not listed separately
Experiment: Cellular Toxicity (caspase-3) Renal Proximal Tubule (AID 667);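 also: cells exposed to compound for 16 hours at 37 °C before detection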
Details: renal proximal tubule cells, primary cells freshly taken from rat, solvent-only wells 0%, staurosporine 100%; series mostly up to 91.7 µM
Summary of the method: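 Freshly isolated primary rat kidney proximal tubule cells, 1000/well, treated 16 hr at 37 °C, then Caspase-Glo 3/7 luminescence after 1 hr. Normalized to DMSO and 10 uM staurosporine; AC50 from Hill fit.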

| Compound | outcome |
| --- | --- |
| CCCN(CCC)C(=O)SCC | inactive |
| COc1ccc2nc(N)sc2c1 | inactive |
| ClCCCl | inactive |
| CCC(O)OC(O)CC (stereo unspecified) | inactive |
| C=Cc1ccccc1Cl | inactive |
| c1ccc2c(c1)c1cccc3ccc4cccc2c4c31 | inactive |
| Cc1cccc([N+](=O)[O-])c1C | inactive |
| CCCCCCCCO | inactive |
| CC(C)=CCCC(C)CCO (stereo unspecified) | inactive |
| O=[N+]([O-])c1cccc(Cl)c1Cl | inactive |
| CCO[Si](CCCN)(OCC)OCC | inactive |
| Clc1cc(Cl)c(Cl)cc1Cl | inactive |
| CCO | inactive |
| C=CC(=O)OCCOCCOCCOCCOC(=O)C=C | inactive |
| Clc1cc(Cl)c(Cl)c(Cl)c1Cl | inactive |
| CCCCC(CC)CN (stereo unspecified) | inactive |
| O=NO | inactive |
| c1ccc2c(c1)[nH]c1ccccc12 | inactive |
| OCCNCCO | inactive |
| Nc1ccc(Cl)cc1Cl | inactive |
| CCC(C)c1ccccc1O (stereo unspecified) | inactive |
| CC1=CC(C)(C)Nc2ccccc21 | inactive |
| CN(C)C=O | inactive |
| Cc1ccc(N)c([N+](=O)[O-])c1 | inactive |
| CCCCOCCO | inactive |
| CC(=O)OC/C=C(\C)CCC=C(C)C | inactive |

Target: Cytochrome P450 3A4 (Homo sapiens) (UniProt P08684)
Experiment: qHTS Assay for Inhibitors and Substrates of Cytochrome P450 3A4 (AID 884); also: nearly all actives have a fitted effect of over 50% in size; also: potency is read from the fitted curve at half-maximal effect
Details: recombinant CYP3A4, Luciferin-PPXE luminescence; series mostly up to 57.1 µM
Summary of the method: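 Luminescent readout of luciferin produced by CYP3A4 (20 nM) dealkylation of Luciferin-PPXE, 25 uM (its KM). NADPH-driven reaction ran 60 min at RT after 10 min compound preincubation; data scaled to 57 uM ketoconazole as 100% inhibition.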

Cytochrome P450 3A4 (Homo sapiens), sequence (P08684 whole entry, looked up): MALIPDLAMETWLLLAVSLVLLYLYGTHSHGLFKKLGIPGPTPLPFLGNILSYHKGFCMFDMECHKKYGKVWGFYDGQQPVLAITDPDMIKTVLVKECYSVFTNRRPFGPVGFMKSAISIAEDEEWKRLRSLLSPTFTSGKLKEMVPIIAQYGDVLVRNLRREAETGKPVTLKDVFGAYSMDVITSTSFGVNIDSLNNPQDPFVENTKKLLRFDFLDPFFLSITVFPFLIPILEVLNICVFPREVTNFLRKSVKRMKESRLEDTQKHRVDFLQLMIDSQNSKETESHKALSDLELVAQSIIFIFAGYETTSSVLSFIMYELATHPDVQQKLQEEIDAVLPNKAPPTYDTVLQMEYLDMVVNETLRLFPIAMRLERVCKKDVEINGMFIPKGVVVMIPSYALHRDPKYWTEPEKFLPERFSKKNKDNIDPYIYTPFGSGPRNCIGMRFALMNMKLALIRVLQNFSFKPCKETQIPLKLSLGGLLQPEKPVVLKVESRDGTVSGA

| Compound | Potency |
| --- | --- |
| ClCCCl | inactive |
| CCC(O)OC(O)CC (stereo unspecified) | inactive |
| C=Cc1ccccc1Cl | inactive |
| c1ccc2c(c1)c1cccc3ccc4cccc2c4c31 | inactive |
| Cc1cccc([N+](=O)[O-])c1C | inactive |
| CCCCCCCCO | inactive |
| O=[N+]([O-])c1cccc(Cl)c1Cl | inactive |
| CCO[Si](CCCN)(OCC)OCC | inactive |
| Clc1cc(Cl)c(Cl)cc1Cl | inactive |
| CCO | inactive |
| C=CC(=O)OCCOCCOCCOCCOC(=O)C=C | inactive |
| CCCCC(CC)CN (stereo unspecified) | inactive |
| O=NO | inactive |
| OCCNCCO | inactive |
| COc1ccc2[nH]cc(CCNc3ncncc3-c3ccccc3C(F)(F)F)c2c1 | 251 nM (active) |
| CC1=CC(C)(C)Nc2ccccc21 | 10 µM (active) and inactive |
| CN(C)C=O | inactive |
| Cc1ccc(N)c([N+](=O)[O-])c1 | inactive |
| CC(=O)OC/C=C(\C)CCC=C(C)C | inactive |
| CN(C)c1nc(-c2cccc(NS(C)(=O)=O)c2)nc2ccccc12 | 6310 nM (active) |

Target: Cytochrome P450 3A4 (Homo sapiens) (UniProt P08684)
Experiment: qHTS Assay for Activators of Cytochrome P450 3A4 (AID 885); also: nearly all actives have a fitted effect of over 65% in size
Details: recombinant CYP3A4, Luciferin-PPXE luminescence, 60 min; series mostly up to 57.1 µM
Summary of the method: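 Human CYP3A4 dealkylates Luciferin-PPXE to luciferin, which luciferase detection converts to light. Substrate was at its KM (25uM), buffer 200mM KPO4, reaction 60 min at RT.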

| Compound | outcome |
| --- | --- |
| COc1ccccc1-c1nc(NC2CC2)c2ccccc2n1 | inactive |
| COc1ccc2nc(N)sc2c1 | inactive |
| COc1ccc2[nH]cc(CCNc3ncnc4ccc(-c5cccc(C#N)c5)cc34)c2c1 | inactive |
| CCNc1ncc2ncc(=O)n(Cc3ccc(F)cc3)c2n1 | inactive |
| COc1ccc2[nH]cc(CCNc3ncncc3-c3ccccc3C(F)(F)F)c2c1 | inactive |
| CCNc1ncc2nc(CCc3ccccc3)c(=O)n(C3CC3)c2n1 | inactive |
| CN1CCN(c2nc(-c3cccnc3)nc3ccccc23)CC1 | inactive |
| CC1=CC(C)(C)Nc2ccccc21 | inactive |
| CN(C)C(=O)c1ccc(-c2nc(Nc3ccccc3)c3ccccc3n2)cc1 | inactive |
| COc1cccc(Cn2c(=O)cnc3cnc(N(C)C)nc32)c1 | inactive |
| COc1cccc(-c2nc(NCc3cccnc3)c3ccccc3n2)c1 | inactive |
| CN1CCN(c2nc(-c3ccoc3)nc3ccccc23)CC1 | inactive |
| CN(C)c1nc(-c2cccc(NS(C)(=O)=O)c2)nc2ccccc12 | inactive |

Target: Cytochrome P450 2C19 (Homo sapiens) (UniProt P33261)
Experiment: qHTS Assay for Inhibitors and Substrates of Cytochrome P450 2C19 (AID 899); also: potency is read from the fitted curve at half-maximal effect; nearly all actives have a fitted effect of over 60% in size
Details: recombinant CYP2C19, luciferin-H EGE luminescence; series mostly up to 57.1 µM
Summary of the method: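 In 50mM KPO4, the reaction held 5nM enzyme and KM-level (10uM) Luciferin-H EGE; it ran 60 min at 37C after NADPH regeneration and a 10 min compound preincubation. Luminescence values were scaled to 57uM ketoconazole as complete inhibition.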

Cytochrome P450 2C19 (Homo sapiens), sequence (P33261 whole entry, looked up): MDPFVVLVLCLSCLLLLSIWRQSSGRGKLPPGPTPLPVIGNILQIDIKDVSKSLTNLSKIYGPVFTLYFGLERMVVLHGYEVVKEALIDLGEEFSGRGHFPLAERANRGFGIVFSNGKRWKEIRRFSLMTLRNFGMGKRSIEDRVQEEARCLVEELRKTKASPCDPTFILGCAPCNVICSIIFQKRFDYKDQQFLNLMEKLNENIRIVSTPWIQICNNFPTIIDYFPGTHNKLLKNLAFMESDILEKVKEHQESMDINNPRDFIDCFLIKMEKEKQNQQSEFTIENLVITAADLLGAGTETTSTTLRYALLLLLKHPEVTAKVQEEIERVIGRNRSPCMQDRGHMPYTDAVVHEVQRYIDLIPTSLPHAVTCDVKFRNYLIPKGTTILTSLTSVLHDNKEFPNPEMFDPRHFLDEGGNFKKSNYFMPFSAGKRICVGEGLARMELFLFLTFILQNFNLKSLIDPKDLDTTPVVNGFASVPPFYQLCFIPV

| Compound | Potency |
| --- | --- |
| COc1ccc2[nH]cc(CCNc3ncnc4ccc(-c5cccc(C#N)c5)cc34)c2c1 | 7.94 µM (active) |
| COc1ccc2[nH]cc(CCNc3ncncc3-c3ccccc3C(F)(F)F)c2c1 | 0.251 µM (active) |
| CCNc1ncc2nc(CCc3ccccc3)c(=O)n(C3CC3)c2n1 | 6.31 µM (active) |
| COc1cccc(Cn2c(=O)cnc3cnc(N(C)C)nc32)c1 | 2.51 µM (active) |

System: not listed separately
Experiment: qHTS Assay for Identification of Small Molecule Agonists for Hypoxia Response Element Signaling Pathway (AID 914; active = well fitted activation curve with a large enough effect in the signal ratio, with a control signal flat, not every such curve was filed as active; the % refers to the signal ratio)
Details: ME-180 (cervical carcinoma) HRE-bla reporter, beta-lactamase ratio, CoCl2, 17 h; activation: stronger effect = higher value
Summary of the method: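 Positive modulation of EC50 CoCl2-induced hypoxia response element signaling is measured in ME-180 cells with a beta-lactamase reporter. Compounds are titrated, incubation runs 17 hours, and %Activity derives from the blue/green ratio.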

| Compound | activation |
| --- | --- |
| COc1ccccc1CNc1nc(-c2ccc(C(=O)N(C)C)cc2)nc2ccccc12 | 25.3% (inactive) |
| COc1cccc(-c2nc(NCc3cccnc3)c3ccccc3n2)c1 | -25.6% (inactive) |
| CN(C)c1nc(-c2cccc(NS(C)(=O)=O)c2)nc2ccccc12 | 22.5% (inactive) |

System: not listed separately
Experiment: Cell Viability - LYMP2-001 (AID 921);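 also: cells exposed to compound for 24 h at 37 °C; nearly all actives have a fitted effect of over 70% in size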; also: potency is read from the fitted curve at half-maximal effect
Details: LYMP2-001 lymphoblastoid cell viability; series mostly up to 92.2 µM
Summary of the method: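 Human lymphoblastoid LYMP2-001 cells, 2500 per well, in complete medium, treated 24 h at 37 C. Viability from cellular ATP by CellTiter-Glo luminescence; AC50 from Hill-equation fits of qHTS concentration-response.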

| Compound | Potency |
| --- | --- |
| CCCN(CCC)C(=O)SCC | inactive |
| COc1ccc2nc(N)sc2c1 | inactive |
| ClCCCl | inactive |
| CCC(O)OC(O)CC (stereo unspecified) | inactive |
| C=Cc1ccccc1Cl | inactive |
| c1ccc2c(c1)c1cccc3ccc4cccc2c4c31 | inactive |
| Cc1cccc([N+](=O)[O-])c1C | inactive |
| CCCCCCCCO | inactive |
| CC(C)=CCCC(C)CCO (stereo unspecified) | inactive |
| O=[N+]([O-])c1cccc(Cl)c1Cl | inactive |
| CCO[Si](CCCN)(OCC)OCC | inactive |
| Clc1cc(Cl)c(Cl)cc1Cl | inactive |
| CCO | inactive |
| C=CC(=O)OCCOCCOCCOCCOC(=O)C=C | 15.8 µM (active) |
| Clc1cc(Cl)c(Cl)c(Cl)c1Cl | inactive |
| CCCCC(CC)CN (stereo unspecified) | inactive |
| O=NO | inactive |
| c1ccc2c(c1)[nH]c1ccccc12 | inactive |
| OCCNCCO | inactive |
| Nc1ccc(Cl)cc1Cl | inactive |
| CCC(C)c1ccccc1O (stereo unspecified) | inactive |
| CC1=CC(C)(C)Nc2ccccc21 | inactive |
| CN(C)C=O | inactive |
| Cc1ccc(N)c([N+](=O)[O-])c1 | inactive |
| CCCCOCCO | inactive |
